The sample as a whole holds a higher share of the strongest signals than the screen did.
Key:
Test in all cases: glycan array binding signal (z-score within array); higher = stronger binding
Conditions in all cases: glycan notation: IUPAC condensed, linker removed
[1] = target: Fuc(a1-2)Gal(b1-3)GlcNAc6S
In short: (§1)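 The binding signal is a Z-score computed within each array and averaged over linkers. Arrays of the same protein sequence at different concentrations or buffers were also averaged together. Data originate from 3228 arrays in the Consortium for Functional Glycomics database, kept only where the protein sequence was available.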

[2] = target: Fuc(a1-2)Gal(b1-3)[Fuc(a1-4)]GlcNAc(b1-2)Man(a1-3)[Fuc(a1-2)Gal(b1-3)[Fuc(a1-4)]GlcNAc(b1-2)Man(a1-6)]Man(b1-4)GlcNAc(b1-4)[Fuc(a1-6)]GlcNAc(b1-4)[Fuc(a1-6)]GlcNAc
In short: as §1

Fuc(a1-2)Gal(b1-4)Glc = target: Fuc(a1-2)Gal(b1-4)Glc
In short: as §1

Fuc(a1-2)Gal(b1-4)GlcNAc = target: Fuc(a1-2)Gal(b1-4)GlcNAc
In short: as §1

[3] = target: Fuc(a1-2)Gal(b1-4)[Fuc(a1-3)]GlcNAc
In short: as §1

[4] = target: Fuc(a1-2)Gal6S(b1-4)GlcNAc
In short: as §1

[5] = target: Fuc(a1-2)[Gal(a1-3)]Gal(b1-3)GlcNAc
In short: as §1

[6] = target: Fuc(a1-2)[Gal(a1-3)]Gal(b1-4)[Fuc(a1-3)]GlcNAc
In short: as §1

[7] = target: Fuc(a1-2)[GalNAc(a1-3)]Gal(b1-3)GlcNAc
In short: as §1

[8] = target: Fuc(a1-2)[GalNAc(a1-3)]Gal(b1-3)GlcNAc(b1-2)Man(a1-3)[Fuc(a1-2)[GalNAc(a1-3)]Gal(b1-3)GlcNAc(b1-2)Man(a1-6)]Man(b1-4)GlcNAc(b1-4)GlcNAc
In short: as §1

[9] = target: Fuc(a1-2)[GalNAc(a1-3)]Gal(b1-4)Glc
In short: as §1

[10] = target: Fuc(a1-2)[GalNAc(a1-3)]Gal(b1-4)GlcNAc
In short: as §1

[11] = target: Fuc(a1-2)[GalNAc(a1-3)]Gal(b1-4)GlcNAc(b1-2)Man
In short: as §1

[12] = target: Fuc(a1-2)[GalNAc(a1-3)]Gal(b1-4)GlcNAc(b1-2)Man(a1-3)[Fuc(a1-2)[GalNAc(a1-3)]Gal(b1-4)GlcNAc(b1-2)Man(a1-6)]Man(b1-4)GlcNAc(b1-4)GlcNAc
In short: as §1

[13] = target: Fuc(a1-2)[GalNAc(a1-3)]Gal(b1-4)GlcNAc(b1-3)Gal(b1-4)GlcNAc
In short: as §1

[14] = target: Fuc(a1-2)[GalNAc(a1-3)]Gal(b1-4)GlcNAc(b1-3)Gal(b1-4)GlcNAc(b1-3)Gal(b1-4)GlcNAc
In short: as §1

[15] = target: Fuc(a1-3)[Gal(b1-4)]GlcNAc(b1-6)GalNAc
In short: as §1

[16] = target: Gal(a1-3)Gal(b1-4)[Fuc(a1-3)]GlcNAc
In short: as §1

[17] = target: Gal(b1-3)GalNAc(a1-3)[Fuc(a1-2)]Gal(b1-4)Glc
In short: as §1

[18] = target: Gal(b1-3)GalNAc(a1-3)[Fuc(a1-2)]Gal(b1-4)GlcNAc
In short: as §1

Gal(b1-3)GlcNAc = target: Gal(b1-3)GlcNAc
In short: as §1

[19] = target: Gal(b1-3)GlcNAc(b1-2)Man(a1-3)[Gal(b1-3)GlcNAc(b1-2)Man(a1-6)]Man(b1-4)GlcNAc(b1-4)GlcNAc
In short: as §1

[20] = target: Gal(b1-3)[GlcNAc(b1-6)]GalNAc
In short: as §1

[21] = target: Gal(b1-3)[Neu5Ac(a2-6)]GlcNAc(b1-6)Gal(b1-4)Glc
In short: as §1

[22] = target: Gal(b1-4)GalNAc(a1-3)[Fuc(a1-2)]Gal(b1-4)GlcNAc
In short: as §1

Gal(b1-4)GlcNAc(b1-2)Man = target: Gal(b1-4)GlcNAc(b1-2)Man
In short: as §1

[23] = target: Gal(b1-4)GlcNAc(b1-3)Gal(b1-4)GlcNAc(b1-3)Gal(b1-4)GlcNAc
In short: as §1

[24] = target: Gal(b1-4)GlcNAc(b1-3)Gal(b1-4)GlcNAc(b1-3)Gal(b1-4)GlcNAc(b1-3)Gal(b1-4)GlcNAc(b1-2)[Gal(b1-4)GlcNAc(b1-3)Gal(b1-4)GlcNAc(b1-3)Gal(b1-4)GlcNAc(b1-3)Gal(b1-4)GlcNAc(b1-6)]Man(a1-6)[Gal(b1-4)GlcNAc(b1-3)Gal(b1-4)GlcNAc(b1-3)Gal(b1-4)GlcNAc(b1-3)Gal(b1-4)GlcNAc(b1-2)Man(a1-3)]Man(b1-4)GlcNAc(b1-4)[Fuc(a1-6)]GlcNAc
In short: as §1

[25] = target: Gal3S(b1-4)[Fuc(a1-3)]Glc6S
In short: as §1

GalNAc(b1-3)GlcNAc = target: GalNAc(b1-3)GlcNAc
In short: as §1

B1: Gal 4 (Mus musculus), P56470 (protein)
chain: MAYVPAPGYQPTYNPTLPYYQPIPGGLNVGMSVYIQGVASEHMKRFFVNFVVGQDPGSDVAFHFNPRFDGWDKVVFNTLQGGKWGSEERKRSMPFKKGAAFELVFIVLAEHYKVVVNGNPFYEYGHRLPLQMVTHLQVDGDLQLQSINFIGGQPLRPQGPPMMPPYPGPGHCHQQLNSLPTMEGPPTFNPPVPYFGRLQGGLTARRTIIIKGYVPPTGKSFAINFKVGSSGDIALHINPRMGNGTVVRNSLLNGSWGSEEKKITHNPFGPGQFFDLSIRCGLDRFKVYANGQHLFDFAHRLSAFQRVDTLEIQGDVTLSYVQI
glycan array binding signal (z-score) [1]: 4.25
glycan array binding signal (z-score) [2]: -0.312
glycan array binding signal (z-score) (Fuc(a1-2)Gal(b1-4)Glc): -0.196
glycan array binding signal (z-score) (Fuc(a1-2)Gal(b1-4)GlcNAc): -0.232
glycan array binding signal (z-score) [3]: -0.234
glycan array binding signal (z-score) [4]: -0.199
glycan array binding signal (z-score) [5]: 2.26
glycan array binding signal (z-score) [6]: -0.266
glycan array binding signal (z-score) [7]: 4.51
glycan array binding signal (z-score) [8]: 6.91
glycan array binding signal (z-score) [9]: 5.4
glycan array binding signal (z-score) [10]: 3.27
glycan array binding signal (z-score) [11]: 4.19
glycan array binding signal (z-score) [12]: 3.77
glycan array binding signal (z-score) [13]: 4.64
glycan array binding signal (z-score) [14]: 4.02
glycan array binding signal (z-score) [15]: -0.301
glycan array binding signal (z-score) [16]: -0.234
glycan array binding signal (z-score) [17]: 4.95
glycan array binding signal (z-score) [18]: 3.84
glycan array binding signal (z-score) (Gal(b1-3)GlcNAc): -0.228
glycan array binding signal (z-score) [19]: -0.181
glycan array binding signal (z-score) [20]: -0.234
glycan array binding signal (z-score) [21]: -0.176
glycan array binding signal (z-score) [22]: 4.23
glycan array binding signal (z-score) (Gal(b1-4)GlcNAc(b1-2)Man): -0.289
glycan array binding signal (z-score) [23]: -0.171
glycan array binding signal (z-score) [24]: -0.148
glycan array binding signal (z-score) [25]: -0.18
glycan array binding signal (z-score) (GalNAc(b1-3)GlcNAc): -0.272
